Bioassay records deposited in PubChem BioAssay by National Center for Advancing Translational Sciences (NCATS).
MCF10A rerep: DNA re-replication induction in MCF 10a cells; Potency, µM (highest dose often 46.1 µM), without a hit: at the top dose activity, positive = re-replication, usual class: activators; MCF 10A DNA re-replication, Hoechst nuclear intensity, 48 h; hit rate 2.9% among 350,000; further: potency means the concentration at half of the fitted maximal effect; % of control where 0% means no effect; nearly all actives have a fitted effect of over 50% in size
KB-3-1 cytotox: kills parental KB-3-1 adenocarcinoma cells; KB-3-1 viability, CellTiter-Glo ATP luminescence, 72 h; Potency, µM (series often up to 46.1 µM), most hits filed as cytotoxic; hit rate 1.4% among 400,000; further: potency means the concentration at half of the fitted maximal effect; on the % scale 0 is the no-effect control and ±100 the full control effect; nearly all actives have a fitted effect of over 60% in size
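KB-3-1 parental drug-naive adenocarcinoma cells in DMEM/10% FBS, incubated 72 h at 37 C with pin-transferred compounds across a concentration series. Viability by CellTiter-Glo luminescence; concentration-response curves fitted after normalization.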
SW480 rerep: inducers of DNA re-replication in SW480 colon cancer cells. hit rate 1.8% among 340,000. Potency, µM (doses to about 46.1 µM), for the others: at the highest dose re-replication activation, actives largely listed as activators. SW480 DNA re-replication, Hoechst DNA content imaging, 48 h; further: potency means the concentration at half of the fitted maximal effect; % of control where 0% means no effect; nearly all actives have a fitted effect of over 55% in size
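Image-based DNA-content assay: after two days of treatment, nuclei were labelled with the DNA dye Hoechst and imaged, and hits were compounds raising the count of nuclei showing high fluorescence intensity.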
KB-V1 MDR tox: kills drug-selected multidrug resistant KB-V1 cells | AID 1347076 | Potency, µM (doses to about 46.1 µM), usual class: cytotoxic | hit rate 3.4% among 400,000 | KB-V1 MDR cells viability, CellTiter-Glo, 72 h; further: potency means the concentration at half of the fitted maximal effect; on the % scale 0 is the no-effect control and ±100 the full control effect; nearly all actives have a fitted effect of over 60% in size
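KB-V1, DMEM (no phenol red) + 10% FBS; cpd pin-transferred, titration series; 72 h, 37 degrees C; CellTiter-Glo, luminescence. Data normalized, curve-fit.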
DRD3 agonist: activates the human D3 dopamine receptor; P35462; D3R DiscoveRx beta-arrestin cells, luminescence, 90 min; max activation, %; hit rate 0.58% among 410,000; AID 652048; in the data active means max activation above about 30%; further: 0% is about no effect
Target sequence (P35462 whole entry, looked up): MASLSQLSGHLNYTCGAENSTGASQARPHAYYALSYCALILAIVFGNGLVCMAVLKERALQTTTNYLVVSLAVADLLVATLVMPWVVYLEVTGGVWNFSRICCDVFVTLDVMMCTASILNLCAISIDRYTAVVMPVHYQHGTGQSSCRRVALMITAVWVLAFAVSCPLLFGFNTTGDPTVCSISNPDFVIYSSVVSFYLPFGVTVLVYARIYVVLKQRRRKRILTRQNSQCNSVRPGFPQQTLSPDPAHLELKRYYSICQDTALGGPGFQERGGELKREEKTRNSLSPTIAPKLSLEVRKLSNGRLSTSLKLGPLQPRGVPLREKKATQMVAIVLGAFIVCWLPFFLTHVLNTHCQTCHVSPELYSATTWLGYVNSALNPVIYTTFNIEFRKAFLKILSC
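Agonist mode: compounds and dopamine controls were applied to plated cells for 90 min at 37 degrees C after an overnight attachment at 1500 cells/well. Luminescent read-out followed 30 - 60 minutes at room temperature with DiscoveRx detection reagent.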
D3 antag: D3 dopamine receptor (human) antagonism; max response, negative = inhibition, %; P35462; D3R cells, DiscoveRx beta-arrestin luminescence, antagonist mode; stronger effect = lower value; hit rate 2.5% among 360,000; in the data active means max response below about -50%; inconclusive means no clear call, values can overlap the other calls; further: on the % scale 0 is the no-effect control and ±100 the full control effect
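Cells expressing the human receptor were seeded at 1500 cells/well, incubated overnight at 37 degrees C in 5% CO2, then exposed to library compounds with dopamine controls for 90 minutes at 37 degrees C before luminescent detection.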
Numbers without * were called inactive; i = inactive; ? = inconclusive; . = not tested or not shown; [ ] = dose if it differs, or a comment. Compounds with a hit are over-represented: about 8.9% of the library has one in this group of screens. Unless noted, the call rests on the fitted dose curve; in most records, active means well fitted curve in the direction sought with a large enough effect; inconclusive means small, poorly fitted or top-dose-only effect, or another doubt; inactive means no such curve, though single readings can be large; an effect the other way counts as inactive or inconclusive.

SMILES | MCF10A rerep | KB-3-1 cytotox | SW480 rerep | KB-V1 MDR tox | DRD3 agonist | D3 antag
O=CC(=O)c1ccc(Br)cc1 | . | i | . | ? | . | .
CC1CCCCN1C(=O)CSc1nc2ccccc2nc1Cc1ccc(Cl)cc1 (centres undefined) | . | ? | . | i | -11 | .
Cc1cccc(CNC(=O)c2ccc(N3Cc4ccccc4Oc4ncccc43)s2)c1 | . | i | . | i | 1 | .
CCOC(=O)c1oc2ccc(CNCCO)c(Cl)c2c1C | 21% | i | 2% | ? | -17 | -54*
CCCCCCCC/C=C\CCCCCCCC(=O)NCCc1ccc(O)c(O)c1 | 1% | ? | -33% | ? | 211* | 76
Nc1cccc(NC(=O)c2cccs2)c1 | 17% | i | 0% | i | 1 | 18
N#CC1(NC(=O)CSc2nc3ccc([N+](=O)[O-])cc3s2)CCCCC1 | 13% | i | 1% | ? | -6 | -4
COc1ccc(C(=O)Nc2ccc(C(=O)OCC(=O)c3ccccc3)cc2)cc1 | 8% | i | -3% | i | 0 | -7
CCn1cc(C(=O)NCC(OC)OC)c(=O)c2cc(S(=O)(=O)N3CCCC3)ccc21 | 0% | i | -5% | i | 2 | 3
Oc1c(Cl)cc(Cl)c2cccnc12 | 6.7µM* | ? | 3.8µM* | i | -8 | -61*
COc1ccc(N2CCN(C(=O)CSc3nc(-c4ccccc4)no3)CC2)cc1 | . | i | . | i | -10 | .
CCOc1ccc(NC(=O)CSc2cc(C)c3ccccc3n2)cc1 | . | . | . | . | 19 | .
CCOC(=O)C1(CC2CC2)CCN(Cc2ccc(OC)cc2F)CC1 | ? | i | ? | ? | -18 | -68*
C=CCN1C(=O)S/C(=C/c2ccc(Sc3nc4ccccc4[nH]3)o2)C1=O | ? | ? | 22% | 3.7µM* | 51* | 38
COc1ccc(C(CNC(=O)C(C)Oc2ccc(Br)cc2)N2CCCCC2)cc1 (centres undefined) | 19% | i | -27% | ? | -18 | -92*
COc1cccc2sc3cc(C#CC4(O)CCCCC4)ccc3c(=O)c12 | ? | i | -3% | i | 63* | 203
COc1ccccc1-c1nnc(Sc2nc([N+](=O)[O-])nn2C)o1 | 9.2µM* | ? | ? | ? | 8 | -11
COc1ccc(CCNC(=O)CCN2C(=O)COc3ccc(C)cc32)cc1OC | 0% | i | -3% | ? | -3 | -65*
N#Cc1c(N)nc2c(c1-c1ccccc1)CCC2 | ? | ? | ? | 10µM* | 5 | 0
O=C1c2ccccc2C(=O)N1CCCCc1cn(C[C@H]2CC[C@@H]([C@@H]3CC[C@H](Cn4cc(CCCCN5C(=O)c6ccccc6C5=O)nn4)O3)O2)nn1 | ? | i | -2% | ? | 51* | 66
CCCN1CCN(c2ncnc3sc(C(=O)Nc4ccc(N(CC)CC)cc4C)c(C)c23)CC1 | . | i | . | i | -16 | .
COc1ccc(-c2cn(-c3ccc(C)cc3)c(S(=O)(=O)CC(=O)Nc3ccc(F)cc3)n2)cc1 | . | i | . | i | -15 | .
Cc1cc(C)c(S(=O)(=O)Nc2ccc(-c3ccc(N4CCCCC4)nn3)cc2)cc1C | . | i | . | i | -5 | .
COCCN1CCN(Cc2ccc(C(=O)NC(C)C)cc2)C(=O)C1=O | . | i | . | i | -1 | .
Brc1ccc(-c2cn3c(n2)CCc2ccc4cccnc4c2-3)cc1 | 23µM* | i | ? | 16µM* | 2 | -6
SMILES | MCF10A rerep | KB-3-1 cytotox | SW480 rerep | KB-V1 MDR tox | DRD3 agonist | D3 antag
C=CCN(c1ccccc1)S(=O)(=O)c1cccc(C(=O)NCC2CCCO2)c1 (centres undefined) | 5% | i | 2% | ? | -5 | 1
CN(c1ccccc1)c1nc(N)c(C#N)c(CC#N)c1C#N | 10% | 15µM* | 1% | 7.3µM* | -5 | 9
COc1ccc(NC(=O)c2c3c(nc4ccccc24)CCC3)cc1 | 0% | i | 2% | i | -13 | -20
O=C(CN1C(=O)NC2(CCCC2)C1=O)NC(c1ccccc1)c1ccccc1 | -31% | ? | ? | i | -9 | -1
COc1cc(/C=C(/C(=O)c2cccs2)c2nc3ccccc3[nH]2)cc(OC)c1O | 16µM* | 3.7µM* | 23µM* | 21µM* | -9 | -100*
OC(CSc1ccccc1Cl)CN1CCN(c2ccc(F)cc2)CC1 (centres undefined) | 12% | ? | 19% | ? | -28 | -81*
COc1ccc(CNC(=O)C2CC(c3ccc(OC)cc3)=NO2)cc1 (centres undefined) | 6.5µM* | i | 4% | i | -6 | -11
Cc1cc(Nc2ccc(Cl)cc2)n(-c2cccc(Cl)c2)n1 | 26µM* | ? | ? | ? | 2 | 13
Cc1ccc(CNCCC2=CCCCC2)cc1 | 21% | ? | ? | ? | -50 | -67*
CC(C)C(O)(C#CCN1CCCCCC1)c1ccccc1 (centres undefined) | 9% | i | -37% | i | -10 | -60*
CCOC(=O)N1CCN(C(=O)CCN2C(=O)/C(=C\c3cccc(OC)c3)SC2=S)CC1 | -7% | i | 22% | ? | 5 | 1
CCC(=O)Nc1nonc1-c1nc2ccccc2n1Cc1ccc(Cl)c(Cl)c1 | 5.2µM* | i | 0% | i | 12 | 8
COC(=O)c1cnn(-c2ccc(C(=O)Nc3cccc(C(C)=O)c3)cc2)c1N | . | i | . | ? | 1 | .
O=C(Cc1ccc(Br)cc1)NC1CCN(Cc2ccccc2)CC1 | ? | ? | 4% | 18µM* | -13 | -4
Cc1ccc(C(=O)CSc2nsc(C)c2C#N)cc1 | -2% | i | -2% | i | 5 | 27
Cc1cccc(-n2c3nc(=O)[nH]c(=O)c-3cc3cc([N+](=O)[O-])ccc32)c1 | ? | ? | ? | 16µM* | -9 | 24
CO[C@H]1C=CO[C@@]2(C)Oc3c(C)c(O)c4c(O)c(c(C=NN5CCN(C)CC5)c(O)c4c3C2=O)NC(=O)C(C)=CC=C[C@H](C)[C@H](O)[C@@H](C)[C@@H](O)[C@@H](C)[C@H](OC(C)=O)[C@@H]1C | 7% | i | ? | i | -39 | -76*
CCOc1ccccc1NS(=O)(=O)c1ccc(OC)c(OC)c1 | 16% | i | -24% | 26µM* | -8 | -13
